From PubChem BioAssay (NCI) come the findings set out here.

About 83,000 compounds went through this panel and 20% of them were active in at least one assay; those are over-represented in the sample as a whole.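 Negative percent growth values reflect cell death: -40 means 40% of the cells present at the start died, and -100 means all died.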 The source made the active and inactive calls.

The subject of the experiment is A549/ATCC NSCLC. The experiment is described as follows: NCI-60 one-dose screen, 48 h (100 = growth as untreated, 0 = no growth, -100 = all killed). Particulars: 10 µM. The method, then: Growth inhibition of the A549/ATCC human Non-Small Cell Lung tumor cell line is measured as a screen for anti-cancer activity. Cells are grown in 96 well plates and exposed to the test compound for 48 hours. Compounds are tested at a single concentration, which is 10^-5 M for most compounds. The reported endpoint is percent growth (GI% or GIPRCNT), where numbers from 0 - 100% represent growth inhibition, and numbers from -100% - 0 represent cell death. For example, a value of 40 represents 60% growth inhibition. A value of 0 means no net growth occurred over the course of the experiment. A value of -40 indicates 40% of cells at the beginning of the experiment died by the end of the experiment. A value of -100 means all cells are dead at the end of the experiment.
NCI-60 Human Tumor Cell Lines Screen was performed using the standard one-dose NCI protocol, which is described in more detail at https://dtp.cancer.gov/discovery_development/nci-60/default.htm.
Compounds with GIPRCNT values below 10 were considered active. Activity score was based on GIPRCNT using the following formula: […]
Score is 0 for GIPRCNT values of 100 or above, 50 for GIPRCNT values of 0, and 100 for GIPRCNT values of -100.
On to `COc1ccc2nc(-c3ccccc3)cc(C(C)=O)c2c1`, for which the growth is 100% (inactive).
In the case of `CCCCN(CCCC)c1ccc(C(=NC(C)CCCN(CC)CC)c2ccc(N(C)C)cc2)cc1` (stereo not given) it was -16.4% (active).
In the case of `c1ccc(OCCC[P+](c2ccccc2)(c2ccccc2)c2ccccc2)cc1` it was 25.6% (inactive); in that of `COc1cc(-c2c(C#N)c(N)n3c(nc4ccccc43)c2C#N)cc(Br)c1OC`, 4.73% (active).
With `CCOC(=S)Sc1ccc([N+](=O)[O-])cc1[N+](=O)[O-]`, the growth is 83.2% (inactive).
As for `O=S(=O)(NC1c2ccccc2Oc2ccccc21)c1ccccc1`, the growth was 98.4% (inactive).
In the case of `CCOC(=O)c1ccc(NC(=O)Nc2nncs2)cc1` it was 19.4% (inactive).
In the case of `CCOc1nc(-c2ccccc2)cc2c(O)c(C(=O)NCCCO)[nH]c(=O)c12` it was 106% (inactive); in that of `CCOC(=O)Nc1ccc2c(c1)C(=O)N(CC)c1ccccc1O2`, 19.4% (inactive); in that of `COc1ccc(-c2oncc2-c2cc(OC)c3c(c2)OCO3)cc1`, 27.7% (inactive).
As to `COc1ccc(Cn2cc3c(c2-c2cc(OC)c(OC)c(OC)c2)CCc2cnoc2-3)cc1N`, the growth is 28.5% (inactive).
In the case of `O=C1/C(=C/c2cccs2)CCC/C1=C\c1cccs1` it was 88.4% (inactive); in that of `COc1cc(-c2nc3ccccc3[nH]2)ccc1OCC(=O)N=Nc1c(O)[nH]c2ccccc12`, 105% (inactive); in that of `COc1cc(/C=C/C(=O)c2cc(-c3ccccc3)ccc2O)cc(OC)c1OC`, 85% (inactive).
In the case of `CC(C)C[C@H](NC(=O)Cn1ccc2ccccc2c1=O)B(O)O` it was 84.9% (inactive).
Regarding `Nc1nc(SCC#CCCl)c2[nH]cnc2n1`, the growth is 54.5% (inactive).
With `CCCC(C)c1ccc(OCCCCCCN2CCNCC2)cc1` (stereo not given), the growth was 39.7% (inactive).
In the case of `COC(=O)[C@]12CC[C@@H](C)[C@H](C)[C@@H]1C1=CC[C@@H]3[C@@]4(C)CC(=O)[C@H](O)[C@@](C)(CO)[C@@H]4C(=O)C[C@@]3(C)[C@]1(C)CC2` it was -63.6% (active); in that of `CC(=O)c1c(O)cc2c3c1OC(C)(C)C1CCC(C)(CC31)O2` (stereo not given), 98.1% (inactive).
In the case of `c1ccc(C2CCCCC2)c(OCCCCCN2CCNCC2)c1` it was 53% (inactive).
In the case of `COC(=O)[C@]12CC[C@@H](C)[C@H](C)[C@@H]1C1=CC[C@@H]3[C@@]4(C)CC(=O)[C@H](O)[C@@]5(C)COC(=C45)C[C@@]3(C)[C@]1(C)CC2` it was -60.4% (active); in that of `O=C(Nc1cccc(Cl)c1)OCC(COC(=O)Nc1cccc(Cl)c1)(COC(=O)Nc1cccc(Cl)c1)[N+](=O)[O-]`, 26.2% (inactive); in that of `COc1cc([C@@H]2c3cc4c(cc3[C@H](SC(=N)N)[C@H]3COC(=O)[C@H]23)OCO4)cc(OC)c1OC`, 18.3% (inactive).
For `COc1c(-c2c3sc(=O)[nH]c3nc3c2c(=O)[nH]n3C(C)C)cc2c(c1OC)OCO2`, the growth is 95.8% (inactive).
With `c1ccc(CNc2nc(Nc3ccc(-c4nc5ccccc5[nH]4)cc3)c3cn[nH]c3n2)cc1`, the growth was 4.29% (active).
In the case of `O=C(Nc1ccc(CN2CCOCC2)cc1)c1ccc(-c2cc(Cl)ccc2Cl)o1` it was 57.3% (inactive).
In the case of `O=C(NC1CCN(Cc2ccccc2)CC1)c1cc(-c2ccncc2)nc2ccc(Cl)cc12` it was 6.48% (active); in that of `COC(=O)c1cnc2c(c1)Oc1ccc(Cl)cc1-c1cc(C)nn1-2`, 59.2% (inactive).
In the case of `COc1ccc2c(=O)cc(C(Cl)(Cl)Cl)oc2c1` it was -0.889% (active).
Turning to `Cc1ccc(C)c(S(=O)(=O)NC2c3ccccc3Oc3ccccc32)c1`, the growth is 96.7% (inactive).
In the case of `CCCCOCCOCCOCc1cc2c(cc1Br)OCO2` it was 91.2% (inactive); in that of `COCCOC(=O)NC(=O)Nc1ccc(/C(=N/O)c2ccc(Cl)cc2)cc1`, 15.4% (inactive); in that of `Nc1cc2c(cc1Cl)-c1ccc(Cl)cc1C2=O`, 85.7% (inactive).
In the case of `Cc1nn2c(/C=C3/C(=O)Nc4ccc(Cl)cc43)c(-c3ccccc3)nc2s1` it was 24.2% (inactive); in that of `Cc1cc(C#Cc2ccccc2)ccc1-n1c(/C=C/c2cc(O)ccc2O)nc2ccccc2c1=O`, 8.93% (active).
With `COc1c(C)c(C)c(OC)c2c1[nH]c(=O)c1c3cccnc3cn21`, the growth is 114% (inactive).
In the case of `Nc1cc(O)cc(O)c1` it was 106% (inactive); in that of `FC(F)(F)c1ccc(-c2cnc(Br)nc2NC2CCCCCC2)cc1`, 28.8% (inactive); in that of `CCCCC(=O)N(c1ccc(Nc2c3ccccc3nc3cc([N+](=O)[O-])ccc23)cc1)S(C)(=O)=O`, 34% (inactive).
Consider `CCCCCCOc1ccc(/C=C/C(=O)c2ccc(B(O)O)cc2)cc1`, for which the growth was 75.7% (inactive).
